Reference: PMC12820563, “FoxP3 forms a head-to-head dimer in vivo and stabilizes its multimerization on adjacent microsatellites”
In all, about 16,000 sequences were measured (“rpm ratio (pull-down/input)”: median about 0.94, highest 2% from about 1.7 on). For the sample, the highest values were picked, then their nearest neighbours and some sequences at random.

Biological target: T1, MBP-FoxP1dN (Mus musculus, UniProt P58462 326-579)
T1 sequence: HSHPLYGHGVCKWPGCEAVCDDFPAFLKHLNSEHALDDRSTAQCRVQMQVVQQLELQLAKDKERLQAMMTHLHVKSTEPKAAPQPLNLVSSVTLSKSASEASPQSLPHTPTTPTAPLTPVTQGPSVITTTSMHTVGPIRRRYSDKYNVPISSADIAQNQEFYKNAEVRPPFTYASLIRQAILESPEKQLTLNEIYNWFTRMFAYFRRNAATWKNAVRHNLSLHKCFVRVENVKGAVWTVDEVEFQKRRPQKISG
Test: PD-seq (MBP pull-down with sequencing); 20 mM Tris-HCl pH 7.5, 100 mM NaCl, 1.5 mM MgCl2, 0.4 uM protein, 0.1 uM dsDNA library, 30 min, room temperature, amylose pull-down; high values mean tight binding
Details: protein: recombinant; tags: His6-MBP; chain copies: 2; dsDNA, one strand shown
Outline: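 His6-MBP-tagged mouse FoxP3 or FoxP1 fragment lacking the N-terminus, expressed in E. coli, was mixed at 0.4 µM with 0.1 µM Klenow-filled double-stranded degenerate DNA library. Incubation was 30 min at room temperature in Tris pH 7.5 buffer with NaCl and MgCl2. Complexes were caught on amylose resin and washed three times; DNA was released with proteinase K, PCR-barcoded and Illumina-sequenced. Binding is reads-per-million enrichment, pull-down over input, with replicates pooled.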

Sequence | binding signal
GATGATTGTTCTCCCAGCTGATGAATTGTTGCATTCGAGTAAACAAATTTTCCTAATCTTTCTGTTCAAGCGCCATCTAC | 1.87 RPM ratio (pull-down/input)
GATGATTGTTCTCCCAGCTGATGAATTTCTACGATCGAGTAAACAAATTTTCCTAATCTTTCTGTTCAAGCGCCATCTAC | 0.948 RPM ratio (pull-down/input)
GATGATTGTTCTCCCAGCTGATGAATTTGTATTTTCGAGTAAACAAATTTTCCTAATCTTTCTGTTCAAGCGCCATCTAC | 2.62 RPM ratio (pull-down/input)
GATGATTGTTCTCCCAGCTGATGAATTCCTAATCTCGAGTAAACAAATTTTCCTAATCTTTCTGTTCAAGCGCCATCTAC | 0.834 RPM ratio (pull-down/input)
GATGATTGTTCTCCCAGCTGATGAATTTAGGACGTCGAGTAAACAAATTTTCCTAATCTTTCTGTTCAAGCGCCATCTAC | 0.956 RPM ratio (pull-down/input)
GATGATTGTTCTCCCAGCTGATGAATTACTATTATCGAGTAAACAAATTTTCCTAATCTTTCTGTTCAAGCGCCATCTAC | 1.87 RPM ratio (pull-down/input)
GATGATTGTTCTCCCAGCTGATGAATTATTTTTTTCGAGTAAACAAATTTTCCTAATCTTTCTGTTCAAGCGCCATCTAC | 1.5 RPM ratio (pull-down/input)
GATGATTGTTCTCCCAGCTGATGAATTACTCCTCTCGAGTAAACAAATTTTCCTAATCTTTCTGTTCAAGCGCCATCTAC | 1.05 RPM ratio (pull-down/input)
GATGATTGTTCTCCCAGCTGATGAATTATGATTGTCGAGTAAACAAATTTTCCTAATCTTTCTGTTCAAGCGCCATCTAC | 1.45 RPM ratio (pull-down/input)
GATGATTGTTCTCCCAGCTGATGAATTACTCCAATCGAGTAAACAAATTTTCCTAATCTTTCTGTTCAAGCGCCATCTAC | 1.1 RPM ratio (pull-down/input)
GATGATTGTTCTCCCAGCTGATGAATTGGCGCTATCGAGTAAACAAATTTTCCTAATCTTTCTGTTCAAGCGCCATCTAC | 0.954 RPM ratio (pull-down/input)
GATGATTGTTCTCCCAGCTGATGAATTAAATGTATCGAGTAAACAAATTTTCCTAATCTTTCTGTTCAAGCGCCATCTAC | 1.4 RPM ratio (pull-down/input)
GATGATTGTTCTCCCAGCTGATGAATTGTGTTGATCGAGTAAACAAATTTTCCTAATCTTTCTGTTCAAGCGCCATCTAC | 2.46 RPM ratio (pull-down/input)
GATGATTGTTCTCCCAGCTGATGAATTTTTTGACTCGAGTAAACAAATTTTCCTAATCTTTCTGTTCAAGCGCCATCTAC | 0.935 RPM ratio (pull-down/input)
GATGATTGTTCTCCCAGCTGATGAATTTGCAGTTTCGAGTAAACAAATTTTCCTAATCTTTCTGTTCAAGCGCCATCTAC | 1.02 RPM ratio (pull-down/input)
GATGATTGTTCTCCCAGCTGATGAATTGTATTATTCGAGTAAACAAATTTTCCTAATCTTTCTGTTCAAGCGCCATCTAC | 1.67 RPM ratio (pull-down/input)
GATGATTGTTCTCCCAGCTGATGAATTGCAGTTGTCGAGTAAACAAATTTTCCTAATCTTTCTGTTCAAGCGCCATCTAC | 1.34 RPM ratio (pull-down/input)
GATGATTGTTCTCCCAGCTGATGAATTGGCCAACTCGAGTAAACAAATTTTCCTAATCTTTCTGTTCAAGCGCCATCTAC | 0.833 RPM ratio (pull-down/input)
GATGATTGTTCTCCCAGCTGATGAATTGGATAGCTCGAGTAAACAAATTTTCCTAATCTTTCTGTTCAAGCGCCATCTAC | 0.85 RPM ratio (pull-down/input)
GATGATTGTTCTCCCAGCTGATGAATTTTTGTTTTCGAGTAAACAAATTTTCCTAATCTTTCTGTTCAAGCGCCATCTAC | 2.71 RPM ratio (pull-down/input)
GATGATTGTTCTCCCAGCTGATGAATTTGCAACATCGAGTAAACAAATTTTCCTAATCTTTCTGTTCAAGCGCCATCTAC | 1.7 RPM ratio (pull-down/input)
GATGATTGTTCTCCCAGCTGATGAATTGTAATTATCGAGTAAACAAATTTTCCTAATCTTTCTGTTCAAGCGCCATCTAC | 1.54 RPM ratio (pull-down/input)
GATGATTGTTCTCCCAGCTGATGAATTCAGGTTGTCGAGTAAACAAATTTTCCTAATCTTTCTGTTCAAGCGCCATCTAC | 1 RPM ratio (pull-down/input)
GATGATTGTTCTCCCAGCTGATGAATTACACACATCGAGTAAACAAATTTTCCTAATCTTTCTGTTCAAGCGCCATCTAC | 1.48 RPM ratio (pull-down/input)
GATGATTGTTCTCCCAGCTGATGAATTGTTACCTTCGAGTAAACAAATTTTCCTAATCTTTCTGTTCAAGCGCCATCTAC | 1.25 RPM ratio (pull-down/input)
GATGATTGTTCTCCCAGCTGATGAATTTTATGTTTCGAGTAAACAAATTTTCCTAATCTTTCTGTTCAAGCGCCATCTAC | 1.19 RPM ratio (pull-down/input)
